Experiments:
Conditions in all cases: Compound Concentration (nM):1000
TXK = tested on: TXK
[1] = tested on: TYK2(JH1domain-catalytic)
[2] = tested on: TYK2(JH2domain-pseudokinase)
TYRO3 = tested on: TYRO3
ULK1 = tested on: ULK1
ULK2 = tested on: ULK2
ULK3 = tested on: ULK3
VEGFR2 = tested on: T1, VEGFR2
T1 construct: gene KDR

VPS34 = tested on: T2, VPS34
T2 construct: gene PIK3C3

VRK2 = tested on: VRK2
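Note: KINOMEscan scanMAX binding as percent activity remaining versus control; lower means stronger binding.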

Compound	Percent Control (TXK)	Percent Control [1]	Percent Control [2]	Percent Control (TYRO3)	Percent Control (ULK1)	Percent Control (ULK2)	Percent Control (ULK3)	Percent Control (VEGFR2)	Percent Control (VPS34)	Percent Control (VRK2)
CCS(=O)(=O)c1ccc(OC)c(Nc2ncc(-c3cccc(OC)c3)o2)c1 [GW580509X]	74%	100%	100%	100%	87%	80%	99%	23%	100%	100%
COc1cc(C=NNc2ncnc3c2cnn3-c2ccccc2)ccc1O [GW513184X]	100%	47%	8%	100%	100%	100%	67%	95%	100%	100%
Cl.O=C(Nc1ccc(Oc2ccc3[nH]c(NC(=O)c4ccco4)nc3c2)cc1)Nc1cc(C(F)(F)F)ccc1F [GW683134A]	80%	100%	100%	71%	100%	89%	62%	20%	100%	100%
Nc1ncnc2occ(-c3ccc(NC(=O)Nc4cc(C(F)(F)F)ccc4F)cc3)c12 [GW770249X]	100%	100%	100%	100%	100%	93%	100%	0.9%	100%	100%
NS(=O)(=O)c1ccc(N/N=C2\C(=O)Nc3ccc(C(=O)NCc4ccncc4)cc32)cc1 [GW300657X]	100%	70%	31%	80%	15%	26%	31%	84%	71%	74%
Cl.O=C(Nc1ccc(Oc2ccc3[nH]c(NC(=O)c4ccccc4)nc3c2)cc1)Nc1cc(C(F)(F)F)ccc1F [GW709042A]	97%	100%	100%	94%	100%	100%	100%	49%	100%	100%
CCS(=O)(=O)c1ccc(OC)c(Nc2ncc(-c3cccc(F)c3)o2)c1 [GW621970X]	42%	100%	100%	73%	88%	95%	100%	2.4%	100%	93%
COc1cc(C)c(N(C)C(=O)CN(C)C)cc1Nc1nc(Nc2cccc(F)c2C(N)=O)c2cc[nH]c2n1 [GSK2219385]	90%	100%	100%	100%	72%	80%	100%	100%	82%	62%
CN(C)CCNC(=O)Nc1ccc(N(C)c2ccnc(Nc3ccc(CS(C)(=O)=O)cc3)n2)cc1.Cl [GW830900A]	61%	35%	49%	85%	94%	97%	80%	21%	77%	100%
COc1cc(/C=N/Nc2ncnc3[nH]ncc23)ccc1O [GW578748X]	83%	43%	0.2%	99%	48%	43%	6.1%	52%	87%	100%
COc1cc2ncn(-c3cc(O[C@H](C)c4ccccc4Cl)c(C(N)=O)s3)c2cc1OC [GSK237701A]	96%	45%	97%	100%	92%	75%	100%	33%	0.3%	80%
C/C(Nc1ccc(S(N)(=O)=O)cc1)=C1/C(=O)Nc2ccccc21 [GW335962X]	100%	77%	100%	100%	62%	52%	83%	1.2%	81%	80%
CN(C)c1cc2c(Nc3ccc4c(cnn4Cc4ccccc4)c3)ncnc2cn1 [GW282974X]	89%	100%	100%	100%		85%	91%	94%	78%	81%
O=C(Nc1n[nH]c2nc(-c3ccc(O)cc3)c(Br)cc12)C1CC1 [SB-725317]	100%	52%	100%	100%	100%	100%	100%	57%	100%	100%
NS(=O)(=O)c1ccc(N/N=C2\C(=O)Nc3ccc(C(=O)NCCc4c[nH]cn4)cc32)cc1 [GW300660X]	100%	81%	84%	100%	38%	37%	65%	79%	86%	100%
COc1ccc2cc(-c3c(-c4ccncc4)nc(-c4ccc(S(C)(=O)=O)cc4C)n3C)ccc2c1 [SB-633825]	90%	73%	100%	72%	72%	88%	73%	49%	86%	58%
COc1cccc(-c2c[nH]c3c(N/N=C/c4ccncc4)ncnc23)c1 [GW814408X]	100%	19%	0.1%	100%	100%	91%	68%	61%	65%	100%
COC(=O)Nc1nc2ccc(Oc3ccc(NC(=O)Nc4cc(C(F)(F)F)ccc4F)cc3)cc2s1.Cl [GW693917A]	77%	100%	100%	71%	62%	84%	78%	13%	76%	73%
Cl.O=S1CCN(Cc2ccc(-c3ccc4ncnc(Nc5ccc(OCc6ccccc6)c(F)c5)c4c3)o2)CC1 [GW576924A]	100%	100%	100%	100%	90%	100%	94%	97%	100%	100%
COc1cccc(-n2ncc3c(N/N=C/c4ccncc4)ncnc32)c1 [GW784752X]	90%	88%	11%	74%	67%	69%	100%	75%	100%	85%
Cl.c1ccc(Cc2nc3ccc(Nc4ncnc5ccccc45)cc3[nH]2)cc1 [GR269666A]	100%	100%	100%	90%	67%	100%	93%	72%	100%	100%
NS(=O)(=O)c1ccc(Nc2ncc(-c3ccccc3)o2)cc1 [GW572399X]	100%	100%	100%	100%	100%	91%	88%	22%	100%	100%
NS(=O)(=O)c1ccc(N/N=C2\C(=O)Nc3ccc(Cl)cc32)cc1 [GW280670X]	100%	98%	100%	100%	100%	100%	100%	52%	100%	100%
NS(=O)(=O)c1ccc(N/N=C2\C(=O)Nc3ccc(-c4cnco4)cc32)cc1 [GW276655]	76%	24%	37%	40%	84%	82%	40%	71%	92%	89%
Cl.O=C(O[C@H]1CN[C@H](C#Cc2cc3ncnc(Nc4ccc5c(cnn5Cc5ccccc5)c4)c3s2)C1)N1CCOCC1 [GSK200398A]	83%	100%	97%	100%	62%	86%	91%	89%	98%	87%
COc1ccccc1-c1cc(/C=C2\C(=O)Nc3ncc(Br)cc32)cc(Br)c1O [GW442130X]	100%	76%	100%	100%	85%	100%	78%	100%	77%	89%
CC1=C(C(=O)Nc2ccc3[nH]ncc3c2)C(c2ccc(Cl)c(Cl)c2)CC(=O)N1 (centres unmarked) [GSK299115A]	100%	14%	100%	89%	81%	72%	87%	92%	83%	72%
O=C1Nc2ccc(C(=O)c3ccco3)cc2C1=Cc1cc(Cl)c(O)c(Cl)c1 [GW406108X]	100%	35%	41%	86%		71%	60%	78%	11%	74%

Source: article PMC7826789 (International Journal of Molecular Sciences, 2021)
